From PubChem BioAssay AID1034 (Columbia University Molecular Screening Center, 2008)
The other results are listed elsewhere or left out. Calls of active or inactive are those of the source.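 Rule for the calls: active = activation above 30% in triplicate retests at 2 µM, then confirmed by visual review of the well images; inactive = the rest.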

Assay: potentiators of TNFa-induced VCAM1 expression, confirmation, imaging, HUVEC, triplicate retest (AID 1034);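 note: scaled per plate between unstimulated and TNFa-stimulated DMSO control wells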
Details: HUVEC TNFa-stimulated VCAM-1 immunofluorescence imaging; at 2 µM; active compounds read high

activation, inactive:
COc1ccc(OC)c(N=Cc2c(O)[nH]c3ccccc23)c1 -13.9%
CCOc1cc(-c2cc(-c3ccc(OC)cc3)nc(N)c2C#N)ccc1O -5.2%
CCN(CC(=O)Nc1ccc2c(c1)OCCO2)Cc1cc(=O)oc2cc(C)c(C)cc12 -6.7%
O=C(Nc1ccncc1)c1c(F)cccc1F -14.6%
CC1(C)CC(=O)C=C(N2CCCC2)C1 -17.7%
COCCNS(=O)(=O)c1cc(Br)ccc1OC -14.1%
CCCCN(C)C(=O)C1CCN(Cc2ccccn2)CC1 -13%
COc1ccc(/C=N/Nc2nc3ccccc3o2)cc1OC -3.9%
CC(=O)c1cnn(-c2cc(Oc3ccc(F)cc3)ncn2)c1C -14.8%
Cc1cccc2cc(CN(Cc3ccc4c(c3)OCO4)Cc3nnnn3C3CCCC3)c(=O)[nH]c12 4.1%
CC1=NN(C(C)C)C(=O)C1 -8.4%
CCOc1ccc(N=C2NC(=O)S/C2=C\c2ccc(O)cc2)cc1 -20.4%
CCCOc1cc(C)c(S(=O)(=O)n2nnc3ccccc32)cc1C -4.7%
